Assay results published in the supplement of paper PMC8866396.
± gives the standard deviation of the averaged measurements.

How the values were obtained:
IL-6-GFP PC-9GR = test: cell viability (CCK-8 OD) relative to DMSO control (fraction of control); higher = more viable cells; conditions: compound concentration: 10 uM; treatment time: 48 h
In short: (§1)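 PC-9 and PC-9GR lung cancer cells carrying a lentiviral construct that overexpresses IL-6-GFP were seeded in 96-well plates at 3000 cells/well. Every compound in a purchased 510-compound library was applied at a final 10 μM for 48 h, and a parallel set of plates was kept for GFP imaging. Cell viability was read by CCK-8 absorbance, taking each well's optical density as a ratio to the vehicle control well. Two independent replicates were run.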

IL-6-GFP PC-9 = test: as above; conditions: compound concentration: 10 uM; treatment time: 48 h
In short: as §1

Structure (SMILES)	cell viability (IL-6-GFP PC-9GR)	cell viability (IL-6-GFP PC-9)
O=C(NCC1CN(c2ccc(N3CCOCC3=O)cc2)C(=O)O1)c1ccc(Cl)s1 (centres undefined) [Rivaroxaban]	0.949 ± 0.11	0.98 ± 0.11
COc1cc2nccc(Oc3ccc(NC(=O)C4(C(=O)Nc5ccc(F)cc5)CC4)cc3)c2cc1OC.O=C(O)CC(O)C(=O)O [Cabozantinib malate (XL184)]	0.81 ± 0.13	0.958 ± 0.062
CCOC(=O)OC1(C(=O)OCCl)CCC2C3CCC4=CC(=O)C=CC4(C)C3C(O)CC21C (centres undefined) [Loteprednol etabonate]	1.21 ± 0.051	0.944 ± 0.063
NCCc1c[nH]cn1 [Histamine]	1.05 ± 0.16	1.29 ± 0.22
CCCC(=O)OC1(C(=O)CCl)C(C)CC2C3CCC4=CC(=O)C=CC4(C)C3(F)C(=O)CC21C (centres undefined) [clobetasone butyrate]	0.995 ± 0.17	0.99 ± 0.3
Cc1nc(Nc2ncc(C(=O)Nc3c(C)cccc3Cl)s2)cc(N2CCN(CCO)CC2)n1 [Dasatinib]	0.953 ± 0.026	0.206 ± 0.2
COc1cc(C2c3cc4c(cc3C(OC3OC5COC(c6cccs6)OC5C(O)C3O)C3COC(=O)C23)OCO4)cc(OC)c1O (centres undefined) [Teniposide]	0.0642 ± 0.047	0.121 ± 0.035
CC(=O)OC(C)C(C)C(=O)OCC12C3CC4(C)C(=CCC5C6(C)CCC(OC7OC(C(=O)[O][Na])C(OC8OC(CO)C(O)C(O)C8O)C(O)C7OC7OCC(O)C(O)C7O)C(C)(CO)C6CCC54C)C1CC(C)(C)C(O3)C2O (centres undefined) [Sodium Aescinate]	0.632 ± 0.25	1 ± 0.18
CCOc1cc2ncc(C#N)c(Nc3ccc(OCc4ccccn4)c(Cl)c3)c2cc1NC(=O)/C=C/CN(C)C [Neratinib (HKI-272)]	0.795 ± 0.045	0.506 ± 0.052
COc1ccc(S(=O)(=O)N(C(C)=O)c2ccccc2/C=C/c2cc[n+]([O-])cc2)cc1	0.674 ± 0.091	0.753 ± 0.018
C#Cc1cccc(Nc2ncnc3cc4c(cc23)OCCOCCOCCO4)c1 [Icotinib]	1.18 ± 0.048	0.58 ± 0.11
Cc1ccc(C(=O)c2ccc(CC(=O)O)n2C)cc1 [Tolmetin]	1.11 ± 0.13	1.29 ± 0.02
CC(C)Cc1ccc(C(C)C(=O)O)cc1 (centres undefined) [Ibuprofen]	1.32 ± 0.12	1.06 ± 0.19
O=C1CCCC2C3CCC[N+]4([O-])CCCC(CN12)C34 (centres undefined) [Oxymatrine]	1.47 ± 0.16	1.33 ± 0.068
C=CC(=O)Nc1cccc(Oc2nc(Nc3ccc(N4CCN(C)CC4)cc3)nc3ccsc23)c1	0.393 ± 0.19	0.465 ± 0.07
COC(=O)CC(O)(CCCC(C)(C)O)C(=O)OC1C(OC)=CC23CCCN2CCc2cc4c(cc2C13)OCO4 (centres undefined) [Homoharringtonine]	0.275 ± 0.17	0.358 ± 0.042
CCC(=O)NS(=O)(=O)c1ccc(-c2c(-c3ccccc3)noc2C)cc1 [Parecoxib]	1.06 ± 0.1	1.26 ± 0.014
Cc1cn(-c2cc(NC(=O)c3ccc(C)c(Nc4nccc(-c5cccnc5)n4)c3)cc(C(F)(F)F)c2)cn1 [Nilotinib (AMN-107)]	1.22 ± 0.089	1.135 ± 0.0089
CN1CCN(C(c2ccccc2)c2ccccc2)CC1.Cl.Cl [Cyclizine 2HCl]	1.06 ± 0.31	0.972 ± 0.038
O=C(c1ccc(F)c(F)c1Nc1ccc(I)cc1F)N1CC(O)(C2CCCCN2)C1 (centres undefined) [Cobimetinib (GDC-0973, RG7420)]	0.7146 ± 0.0029	0.115 ± 0.15
NC(CC(=O)N1CCn2c(nnc2C(F)(F)F)C1)Cc1cc(F)c(F)cc1F.O.O=P(O)(O)O (centres undefined) [Sitagliptin phosphate monohydrate]	0.836 ± 0.12	0.812 ± 0.47
CC#CCn1c(N2CCCC(N)C2)nc2c1c(=O)n(Cc1nc(C)c3ccccc3n1)c(=O)n2C (centres undefined) [Linagliptin]	0.849 ± 0.11	0.883 ± 0.22
COC(=O)C(Cc1ccccc1)NC(=O)C(N)CC(=O)O (centres undefined) [Aspartame]	1.08 ± 0.091	0.819 ± 0.06
COc1ccc(-c2cc(=S)ss2)cc1 [Anethole trithione]	0.868 ± 0.15	1.17 ± 0.031
C#Cc1cccc(Nc2ncnc3cc(OCCOC)c(OCCOC)cc23)c1 [Erlotinib]	0.81 ± 0.028	0.616 ± 0.035
Cc1c(C(=O)Nc2ccc(N3CC(C)OC(C)C3)nc2)cccc1-c1ccc(OC(F)(F)F)cc1 (centres undefined) [Sonidegib (Erismodegib, NVP-LDE225)]	1.05 ± 0.049	1.0769 ± 0.001
CC(CN1c2ccccc2Sc2ccccc21)N(C)C.Cl (centres undefined) [Promethazine HCl]	0.929 ± 0.013	1.05 ± 0.051
